Test results taken from article PMC5540273 (PLoS ONE, 2017).

How the values were obtained:
Conditions in all cases: concentration: 1 μM, replicates: in singlicate; n = 1
MERTK = tested on: MERTK
MET = tested on: MET
MINK = tested on: T1, MINK
T1 construct: gene MINK1

MKK7 = tested on: MKK7
MKNK1 = tested on: MKNK1
MKNK2 = tested on: MKNK2
MLCK = tested on: T2, MLCK
T2 construct: gene MYLK3

MLK1 = tested on: T3, MLK1
T3 construct: gene MAP3K9

MLK2 = tested on: MLK2
MLK3 = tested on: MLK3
MRCKA = tested on: MRCKA
MRCKB = tested on: T4, MRCKB
T4 construct: gene CDC42BPB

MST1R = tested on: MST1R
MST1 = tested on: T5, MST1
T5 construct: gene STK4

MST2 = tested on: T6, MST2
T6 construct: gene STK3

MST3 = tested on: T7, MST3
T7 construct: gene STK24

MST4 = tested on: MST4
MTOR = tested on: MTOR
MUSK = tested on: MUSK
MYLK2 = tested on: MYLK2
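Also: KINOMEscan kinase panel screen.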

| SMILES | %Inh (MERTK) [%] | %Inh (MET) [%] | %Inh (MINK) [%] | %Inh (MKK7) [%] | %Inh (MKNK1) [%] | %Inh (MKNK2) [%] | %Inh (MLCK) [%] | %Inh (MLK1) [%] | %Inh (MLK2) [%] | %Inh (MLK3) [%] | %Inh (MRCKA) [%] | %Inh (MRCKB) [%] | %Inh (MST1R) [%] | %Inh (MST1) [%] | %Inh (MST2) [%] | %Inh (MST3) [%] | %Inh (MST4) [%] | %Inh (MTOR) [%] | %Inh (MUSK) [%] | %Inh (MYLK2) [%] |
| --- | --- | --- | --- | --- | --- | --- | --- | --- | --- | --- | --- | --- | --- | --- | --- | --- | --- | --- | --- | --- |
| CC(C)N1CCC(n2cnc(-c3ccc(F)cc3)c2-c2ccnc(N)n2)CC1 [SB-223132] | 0 | 14 | 7 | 0 | 2 | 0 | 0 | 0 | 4 | 0 | 18 | 0 | 0 | 0 | 0 | 29 | 0 | 27 | 0 | 6 |
| COC(=O)c1cccc(NC(=O)NCCNc2ccnc(Nc3ccc(F)cc3)n2)c1 [GSK1379883] | 18 | 0 | 0 | 0 | 7 | 5 | 0 | 0 | 8 | 6 | 0 | 0 | 25 | 0 | 5 | 0 | 0 | 37 | 4 | 0 |
| CC(C)(C)OC(=O)NC1CCCN(c2cc(-c3ccc4c(N)n[nH]c4c3)nc(N)n2)C1 (stereo not shown) [GSK2286096] | 18 | 0 | 11 | 0 | 12 | 10 | 0 | 0 | 0 | 0 | 9 | 0 | 31 | 0 | 0 | 6 | 0 | 8 | 0 | 24 |
| Nc1nc(-c2ccccn2)c(-c2ccnc3ccccc23)s1 [GW548057] | 2 | 0 | 56 | 14 | 1 | 0 | 0 | 0 | 0 | 0 | 8 | 0 | 50 | 0 | 0 | 16 | 0 | 31 | 0 | 9 |
| CS(=O)(=O)CCNCc1ccc(-c2ccc3ncnc(Nc4ccc(OCc5ccccc5)c(Cl)c4)c3c2)o1.Cl [GW574783] | 5 | 0 | 0 | 71 | 26 | 0 | 0 | 0 | 31 | 10 | 0 | 2 | 17 | 23 | 0 | 0 | 0 | 30 | 19 | 16 |
| CCc1nc(-c2cccc(N(C)S(=O)(=O)c3ccccc3)c2)c(-c2ccnc(Nc3ccc(N4CCN(C(C)=O)CC4)nc3)n2)s1 [GSK1645895] | 11 | 0 | 18 | 0 | 0 | 6 | 0 | 0 | 0 | 0 | 0 | 0 | 40 | 3 | 16 | 15 | 0 | 2 | 1 | 0 |
| O=c1cc(N2CCOCC2)nc2n(Cc3cccc(Cl)c3)ccn12 [GSK2296823] | 15 | 0 | 0 | 12 | 0 | 15 | 0 | 0 | 19 | 0 | 7 | 16 | 17 | 0 | 11 | 0 | 0 | 62 | 11 | 2 |
| Cn1cc(-c2ccc3c(c2)CCN3C(=O)Cc2cccc(C(F)(F)F)c2)c2c(N)ncnc21 [GSK2606414] | 43 | 0 | 0 | 0 | 0 | 1 | 12 | 0 | 27 | 8 | 0 | 0 | 6 | 14 | 0 | 0 | 0 | 0 | 6 | 24 |
| Nc1nc(-c2ccc3c(N)n[nH]c3c2)cc(N2CCC[C@@H](C(=O)Nc3ccccc3)C2)n1.O=C(O)C(F)(F)F.O=C(O)C(F)(F)F [GSK2288359] | 0 | 0 | 0 | 0 | 11 | 1 | 0 | 0 | 0 | 0 | 2 | 0 | 14 | 0 | 30 | 0 | 0 | 15 | 4 | 5 |
| CN1CCC(n2cnc(-c3ccc(F)cc3)c2-c2ccnc(NC3CCNCC3)n2)CC1 [SB-229482] | 0 | 0 | 0 | 11 | 0 | 32 | 0 | 38 | 5 | 0 | 6 | 0 | 33 | 3 | 24 | 0 | 0 | 0 | 0 | 21 |
| O=C(c1ccc(-c2cc(-c3c[nH]nc3-c3ccccn3)ccn2)cc1)N1CCCC1 [GW792479] | 0 | 23 | 30 | 0 | 0 | 0 | 0 | 14 | 14 | 3 | 24 | 0 | 0 | 0 | 0 | 11 | 0 | 14 | 9 | 0 |
| COc1ccc(NC(=O)c2ccc(-c3cc(-c4nnc(C)o4)ccc3C)cc2)cc1 [GW595885] | 21 | 0 | 0 | 34 | 2 | 12 | 0 | 0 | 0 | 11 | 0 | 3 | 34 | 0 | 0 | 0 | 0 | 14 | 12 | 0 |
| O=C(NCCCN1CCCC1=O)c1cnc(NCc2cc(Cl)ccc2Cl)nc1NC1CCNCC1 | 63 | 0 | 0 | 0 | 0 | 0 | 11 | 0 | 0 | 0 | 0 | 0 | 72 | 8 | 0 | 32 | 44 | 36 | 7 | 1 |
| CCCc1ccc(S(=O)(=O)NC2CCN(c3ccnc(Nc4ccc(OC)cc4)n3)C2)cc1 (stereo not shown) [GSK1379737] | 16 | 0 | 0 | 0 | 0 | 6 | 11 | 0 | 0 | 4 | 10 | 0 | 39 | 65 | 0 | 0 | 0 | 28 | 9 | 0 |
| Cl.c1ccc(Cn2ncc3cc(Nc4ncnc5ccccc45)ccc32)cc1 [GW273749] | 9 | 0 | 0 | 0 | 6 | 30 | 0 | 0 | 0 | 0 | 10 | 0 | 27 | 0 | 8 | 0 | 0 | 8 | 0 | 2 |
| NC(=O)c1sc(-n2cnc3ccccc32)cc1OCc1ccccc1F [GSK1024306] | 32 | 20 | 1 | 0 | 10 | 0 | 0 | 9 | 0 | 7 | 17 | 0 | 9 | 0 | 0 | 0 | 0 | 19 | 0 | 7 |
| CSc1ccc(NC2=C(c3ccccc3Cl)C(=O)NC2=O)cc1 [SB-342411] | 0 | 0 | 2 | 39 | 100 | 0 | 0 | 9 | 0 | 4 | 0 | 0 | 27 | 6 | 0 | 0 | 8 | 13 | 0 | 8 |
| CNc1nccc(-c2c(-c3ccc(F)cc3)ncn2C2CCN(C)CC2)n1 [SB-222903] | 0 | 6 | 43 | 0 | 0 | 0 | 0 | 0 | 31 | 0 | 0 | 5 | 0 | 0 | 0 | 0 | 0 | 18 | 0 | 0 |
| CCC(CC)(CC)n1cnc2c(N)ncnc21 [SKF-97620] | 40 | 0 | 15 | 0 | 0 | 10 | 0 | 0 | 3 | 1 | 0 | 13 | 0 | 6 | 7 | 10 | 30 | 14 | 11 | 19 |
| O=C(Nc1n[nH]c2nc(-c3ccco3)c(Br)cc12)c1ccc(CN2CCCC2)cc1.O=C(O)[C@H](O)[C@@H](O)C(=O)O [SB-742352] | 22 | 0 | 0 | 0 | 0 | 0 | 69 | 0 | 0 | 10 | 0 | 0 | 0 | 0 | 17 | 0 | 9 | 0 | 9 | 96.3 |
